The full list was thinned out, with hits kept by preference.
Pf Dd2 growth: inhibitors of Plasmodium falciparum Dd2 growth | P. falciparum Dd2 growth, SYBR Green, 72 h | Potency, µM (highest dose often 28.9 µM), actives largely listed as inhibitors | actives 4.3% (n = 120,000); active = well fitted inhibition curve with a large enough effect; note: nearly all actives have a fitted effect of over 65% in size
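Readout: SYBR Green fluorescence, 485 nm excitation, 535 nm emission, after ~16 h lysis at 37C. Before that, Dd2-infected red cells (2.5% hematocrit) grew 72 h with compound, 29 uM top final concentration.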
Numbers stand for hits; - = inactive; ! = not confirmed by another sample; [ ] = dose if it differs, or a comment.

SMILES	Pf Dd2 growth
Cc1cccc(C(=O)N2CCN(c3cc(C(F)(F)F)ncn3)CC2)c1	-
Cc1nc(-c2c3n(c(=O)n(CC(=O)Nc4ccc(C)c(F)c4)c2=O)CCCCC3)no1	-
COc1cc(OC)cc(N2C(=O)N(CC(=O)c3ccc(F)cc3)c3ccccc3S2(=O)=O)c1	8.91µM
Cc1ncc(S(C)(=O)=O)c(NCc2nnc3ccccn23)n1	-
COc1cccc(C(=O)N2CC3(Cc4ccccc4N(C(C)=O)C3)C2)c1	-
Cc1c(-c2cccc(NC(=O)Nc3ccc(Cl)cc3)c2)nc2ncccn12	-
O=C(C1CCOCC1)N1CCC(N2C(=O)C(O)C23CCCCC3)CC1 (centres undefined)	-
COc1ccc(-c2noc([C@@H]3CCCN3C(=O)Cc3cccc(F)c3)n2)cc1OC	-
N#CCCN1CCN(C(=O)CCc2cc3ccccc3[nH]c2=O)CC1	-
CCNc1ncnc2sc3c(c12)CCN(C(=O)c1ccnn1C)C3	11µM
CCNC(=O)N[C@H]1[C@H](O)[C@@H](N(CC)CC)[C@@H]2OC[C@H]1O2	-
Cc1ccc(-n2ncc(C(=O)N3CCN(C(=O)c4ccco4)CC3)c2C2CCN(C(=O)OC(C)(C)C)CC2)cc1	-
O=C1NC2(CCCN(Cc3ccc(C(F)(F)F)cc3)C2)COc2ccccc21 (centres undefined)	11µM!
CC(=O)N1CCC(Cc2ccc(C(N)=O)cc2)CC1	-
COCCn1nc2n(c1=O)CCN(C(=O)c1ccc(Br)o1)CC2	-
O=C(c1ccc2c(c1)OCO2)N1CCC2(CC1)NC(=O)N(c1ccc(F)cc1)N2	-
CCN1CCN(CC(=O)N2C[C@@H](C(=O)O)[C@H](c3ccccc3OC)C2)CC1	-
CN(Cc1ccccc1)C(=O)c1cc(-c2ccncc2)cn1C	-
NCc1ccccc1-c1cccc(Cl)c1	8.9µM
O=C(O)C1CCc2nnc(C3CCN(C(=O)c4ccc5c(c4)OCO5)CC3)n21 (centres undefined)	-
CCN(Cc1ccncc1)Cc1cn(-c2ccccc2)nn1	-
CN(C)c1ccc(CN2CCC3(C2)C(=NC2CCCCC2)NC(=O)N3c2cc(F)cc(F)c2)cc1 (centres undefined)	10µM
COc1ccc(CN2C[C@H]3CN(Cc4ccc5c(c4)OCCO5)CCN3C2=O)cc1	11µM
Cc1cccc(OCCc2noc(C3CCCNC3)n2)c1 (centres undefined)	5µM
O=C(NCCSc1c(-c2ccc(Br)cc2)[nH]c2ccccc12)c1ccc(S(=O)(=O)N2CCOCC2)cc1	5.6µM
SMILES	Pf Dd2 growth
COc1ccc(CNC(=O)c2ccc(NC(=O)N3CCCCc4ccccc43)cc2)cc1	-
O=C(CN1CC2CC(C1)[C@H]1CCCC(=O)N1C2)N1CCCCCC1 (some centres undefined)	-
CCOC(=O)c1c(NC(=O)COc2ccccc2)sc(C(C)=O)c1C	-
CNC(=O)[C@H]1C[C@H](Oc2ccccc2)CN1S(=O)(=O)c1ccc(OC)cc1	-
CN(C)C(=O)N1CCc2nc(-c3ccccc3)nc(-c3ccc(Cl)cc3)c2C1	-
Cc1noc(C)c1[S+](=O)([O-])N1CCC2(CC1)C(=O)NCN2Cc1ccc(Cl)cc1	-
CCc1ccc(NC(=O)[C@H](CSCc2ccccc2)N2Cc3ccccc3C2=O)cc1	-
COc1ccc(C(=O)N2C[C@@H](CO)[C@H](c3nc(C4CC4)no3)C2)cc1	-
Cc1ccccc1CNC(=O)c1ccc2c(c1)N(Cc1ccccc1)CCS2	-
CC(=O)N1CCN([C@H]2[C@@H]3OC[C@@H](O3)[C@@H](NCc3ccco3)[C@@H]2O)CC1	-
Cc1ccc(CC(=O)N2[C@@H]3CC[C@H]2CC(NC(=O)c2ccncc2)C3)cc1 (some centres undefined)	-
O=C(C1CC1)N(C1CCOCC1)C1CCN(S(=O)(=O)c2cc(F)cc(F)c2)CC1	-
O=[S+]([O-])(Nc1nncs1)c1ccc2c(c1)OCCN(Cc1ccsc1)C2	-
CCOCCn1c(=O)n(Cc2ncccn2)c2cc(C(=O)O)cnc21	-
COCCn1c(C)cnc1CCN	-
CC(C)(C)C(=O)N1CCc2nc(-c3ccccc3)nc(-c3ccc(Cl)cc3)c2C1	5µM
O=C(C1CCN(C(=O)N2CC3CC(C2)[C@H]2CCCC(=O)N2C3)CC1)N1CCCCCC1 (some centres undefined)	-
O=C(Cc1cccc(F)c1)Nc1ccc(-c2nnc3n2CCCC3)cc1	-
COc1cc(OC)cc(C(=O)N2CCC(c3n[nH]c(=O)n3-c3ccc(C)cc3)CC2)c1	-
Cc1c(-c2ccc(Cl)cc2)c(=O)oc2ccc(OC(=O)N3CCOCC3)cc12	-
COCCNC(=O)[C@H]1C[C@H](Oc2cccnc2)CN1C(=O)NC1CCCC1	-
O=C(NC1CCCC1)c1ccc2c(c1)N(Cc1c(F)cccc1Cl)C(=O)c1ccccc1S2	-

Screens deposited in PubChem by National Center for Advancing Translational Sciences (NCATS).
